Sampled rows, rich in hits. Any-hit rate of the full collection: about 2.2%.
HSP90 inh – blocks HSP90-mediated luciferase refolding in reticulocyte lysate | Rabbit reticulocyte lysate, luciferase refolding luminescence, 3 h | inhibition, % at 5.6 µM | actives 0.91% (n = 290,000) | AID 1789;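 active = inhibition above the screen-wide mean plus 3 SD, computed separately per campaign, cut at about 16% in these data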;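 also: inhibitors lower the luminescence because luciferase stays unfolded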
LGR2 inh – Drosophila LGR2 receptor signaling inhibition | HEK293 LGR2, CRE-luciferase, bursicon-stimulated, 4 h | inhibition, % at 9.99 µM | actives 0.35% (n = 380,000) | AID 720647;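 active = drop in luminescence signal, shown as inhibition above about 50% in the replicate tests, limit read from the data, passing the limit was not always enough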;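 also: agonist challenge used bursicon conditioned medium at about half maximal strength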
TROY signal inh – TROY signaling inhibition. Q293 LMP1-TROYcd NF-kB luciferase reporter, 4 h. inhibition, % at 10 µM. actives 0.98% (n = 360,000). AID 1347056;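 active = compounds whose plate-normalised and pattern-corrected inhibition of the luciferase reporter signal at the single screening dose is 50% or more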
TWEAK-Fn14 inh – blocks TWEAK-Fn14 interaction in a reporter cell assay; TWEAK-stimulated Fn14 reporter cells, luciferase luminescence, 8 h; inhibition, % at 10 µM; actives 2% (n = 360,000); in the data active = inhibition above about 50%
A number is an active result; 0 = inactive; - = no result given.

SMILES | HSP90 inh | LGR2 inh | TROY signal inh | TWEAK-Fn14 inh
c1ccc(-c2cnc(-c3ccccn3)nn2)cc1 | - | 0 | 0 | 0
CCOc1ccccc1N1CCN(c2ncnc3scc(-c4ccc(OC)cc4)c23)CC1 | 0 | 0 | 59 | 0
O=C(NCc1cccnc1)/C(=C\c1ccc(-c2cccc(Cl)c2)o1)S(=O)(=O)c1ccccc1 | 0 | 87 | 78 | 104
O=C(Nc1cccc(Cl)c1)c1ccc(F)c(S(=O)(=O)N2CCN(c3ccccn3)CC2)c1 | 0 | 0 | 0 | 59
O=[N+]([O-])c1cccc(S(=O)(=O)Nc2nc3ccccc3nc2Nc2cccc(S(=O)(=O)N3CCCCC3)c2)c1 | 0 | 0 | 70.7 | 85.8
CCCNC(=O)N1CC2(C1)[C@@H](c1ccccc1)[C@@H](CO)N2C(=O)C1CCCC1 | - | 0 | - | -
FC(F)(F)c1cc(-c2ccco2)nc(N2CCN(c3ccccc3)CC2)n1 | 0 | 0 | 0 | 0
C[C@H]1CN([C@@H](C)CO)C(=O)c2cc(/C=C/c3ccccc3)cnc2O[C@@H]1CN(C)C | - | 0 | - | -
COc1ccc(Cc2nc3ccc(C(=O)NCCc4ccncc4)cc3o2)cc1OC | 0 | 0 | 0 | 0
COc1ccc(Cl)cc1NC(=O)c1cccc([N+](=O)[O-])c1O | - | 0 | 56 | 0
C[C@@H]1CN([C@H](C)CO)C(=O)c2cc(NC(=O)Nc3ccccc3)ccc2O[C@@H](C)CCCCO[C@@H]1CN(C)S(=O)(=O)c1cccs1 | - | 0 | - | -
O=[N+]([O-])c1cccc(C=NNC(=S)NC23CC4CC(CC(C4)C2)C3)c1 | - | 0 | 60 | 0
O=C1[C@H]2[C@@H](c3ccc(C(F)(F)F)cc3)N[C@]3(CCCN(Cc4ccc(F)cc4)C3=O)[C@H]2C(=O)N1Cc1ccccc1 | - | 0 | 0 | 95
O=C(Cn1c(NCCCO)nc2ccccc21)c1ccco1 | 16 | 0 | 0 | 0
O=C(Nc1ccc2ccccc2c1)c1ccccc1[N+](=O)[O-] | - | 0 | 0 | 0
O=C(CCN1CCCCC1)NCC[C@@H]1CC[C@H](NC(=O)C2CCCCC2)[C@H](CO)O1 | - | 0 | - | -
c1cc2[nH]snc2c2nc(C3CC3)nc12 | 0 | - | 0 | 61.8
CN(C)CCCN(Cc1cc2cc3c(cc2[nH]c1=O)OCO3)C(=S)Nc1ccccc1 | 0 | 0 | 0 | 0
COC(=O)C1=C(Cn2cnc3ccccc32)NC(=O)NC1c1cc(C)ccc1C (stereo not drawn) | 0 | - | 0 | 0
Nc1nnnn1/N=C/C(Br)=C/c1ccccc1 | 0 | - | 0 | 75.0
CCS(=O)(=O)N1CCC2(CC1)CN(C(=O)Nc1c(C)noc1C)[C@@H](CO)c1[nH]c3cc(OC)ccc3c12 | - | 0 | - | -
CCN(CC)C(=O)C1c2ccccc2Oc2ccccc21 | 0 | 0 | 0 | 61
Cc1cc(C(=O)OCC(=O)NC2CCCC(C)C2C)c(C)o1 (stereo not drawn) | - | 0 | 0 | 0
CCOC(=O)C1=C(O)/C(=C/c2ccc(-c3ccccc3C(=O)O)o2)SC1=Nc1ccc(C)cc1 | - | 0 | 0 | 57.7
O=C(NCCN1CCOCC1)c1ccc(Cl)c(S(=O)(=O)N2CCCCCC2)c1 | 0 | - | - | 66
SMILES | HSP90 inh | LGR2 inh | TROY signal inh | TWEAK-Fn14 inh
COC(=O)c1sc2nc(C)nc(SCC(=O)Nc3sccc3C(N)=O)c2c1C | - | 0 | 0 | 59.7
CC(=O)Nc1nc(-c2ccc3c(c2)CCN3S(C)(=O)=O)cs1 | 0 | 0 | 0 | 0
O=C(O)c1ccc(N/N=C/c2cccc3cccnc23)cc1 | 0 | 0 | 0 | 61
Nc1ccccc1S(=O)(=O)NC1=NCCCCC1 | 0 | 0 | 0 | 104
CC1=C(CO)C(=O)OC([C@@H](C)C2CC[C@H]3C4C[C@H]5O[C@]56[C@@H](O)C=CC(=O)[C@]6(C)C4CC[C@]23C)C1 (stereo partly drawn) | - | - | 0 | 103
N#C[C@@H]1[C@H](c2ccc(C#CC3CCCCC3)cc2)[C@@H](CO)N1C(=O)c1cccc(F)c1 | - | 65 | - | -
CCC(C)c1ccccc1NC(=O)COC(=O)c1ccc2[nH]c3c(c2c1)CCCC3 (stereo not drawn) | 0 | 0 | 56 | 98
COCC(=O)N(C)C[C@H]1Oc2ncc(C#CC3(O)CCCC3)cc2C(=O)N([C@@H](C)CO)C[C@H]1C | - | 0 | - | -
CC1(c2ccccc2)CC(C)(C)N2C(=O)C3(C(C#N)=C(N)Oc4cc(O)ccc43)c3cccc1c32 (stereo not drawn) | 0 | 0 | 0 | 57
NS(=O)(=O)c1ccc(CNC(=O)/C=C/c2ccc(S(=O)(=O)N3CCOCC3)cc2)cc1 | 0 | 0 | 0 | 0
CC(C)(C)[S@@](=O)N1Cc2cc(C(=O)NCc3ccccc3F)nc(-c3cccc(-c4ccncc4)c3)c2[C@H]1CCO | - | 0 | - | -
COc1cccc(C(C[N+](=O)[O-])c2c(C)[nH]n(-c3ccccc3)c2=O)c1 (stereo not drawn) | 42 | 0 | 0 | 0
CO[C@@H]1CN(C)C(=O)c2ccc(NS(C)(=O)=O)cc2OC[C@@H](C)N(CCC(F)(F)F)C[C@@H]1C | - | 0 | - | -
CO[C@H]1CN(C)C(=O)c2cc(NC(=O)NC(C)C)ccc2OC[C@H](C)N(C)C[C@@H]1C | - | 0 | - | -
O=C(O)CCSc1ncnc2sc(-c3ccccc3)cc12 | 0 | 0 | 62.5 | 86.0
O=C(Nc1nc2ccccc2[nH]1)C1CCCO1 (stereo not drawn) | 0 | 0 | 0 | 0
O=[N+]([O-])c1cc(Cl)ccc1Sc1ccccn1 | 0 | - | 0 | 0
Cc1ccc(S(=O)(=O)N[C@@H]2CC[C@@H](CCn3cc(C(C)C)nn3)O[C@@H]2CO)cc1 | - | 0 | - | -
C[C@H](CO)N1C[C@H](C)[C@H](CN(C)S(C)(=O)=O)Oc2c(NS(=O)(=O)c3cn(C)cn3)cccc2C1=O | - | 0 | - | -
Cc1nn(C)cc1/C=C/C(=O)c1ccccc1 | 0 | - | 0 | 0
COc1ccc(NS(=O)(=O)c2ccc(N/N=C(\C)c3ccncc3)c([N+](=O)[O-])c2)cc1 | 0 | 0 | 0 | 74
COC(=O)CCS(=O)(=O)c1nc(-c2ccccc2)cc(C(F)(F)F)n1 | 0 | - | 0 | 91
C[C@@H]1ON(C)[C@H]2C[C@H]3c4[nH]c5ccc(-c6ccc7c(c6)OCO7)cc5c4CCN3C[C@@H]12 | - | 0 | 0 | 85
CCc1nnc(NC(=O)CN2CCN(Cc3cccc(F)c3)CC2)s1 | 0 | 0 | 0 | 53
Cc1ccccc1NC(=O)c1cccc(NC(=O)c2ccco2)c1 | 0 | 0 | 0 | 0
SMILES | HSP90 inh | LGR2 inh | TROY signal inh | TWEAK-Fn14 inh
CCN(CC)c1ccc(N2C(=O)CSC2=S)cc1 | 0 | 0 | 0 | 72
COc1ccc(-c2nn(-c3ccccc3)cc2/C=N/NC(=O)c2ccc(Br)o2)cc1 | 0 | - | 75.9 | 93.6
O=C(COc1cccc2ccccc12)NNC(=O)C1CCCO1 (stereo not drawn) | 0 | 0 | 0 | 0
CC1(C)C2CCC(C2)C1(C)NC(=O)CN1CCCC1 (stereo not drawn) | 0 | 0 | 0 | 0
Cc1ccc(C(=O)c2coc3ccc(O)c(Cl)c23)cc1 | 0 | - | 0 | 0
CC(C)C(=O)Nc1nnc(S(=O)(=O)N(C)c2ccc(Cl)cc2)s1 | 0 | 0 | 0 | 72
CC(C)CN=C(NS(=O)(=O)c1ccccc1)C(Cl)(Cl)Cl | 0 | 94 | 51 | 99

Screening results deposited in PubChem by several laboratories.
